Measured values reported in PubChem BioAssay (NCI).
Where “and” joins values, the source holds several entries; their conditions need not be identical. Equal values may be shown once. Compounds without any hit were thinned out: in the full panel of roughly 83,000, 20% have a hit.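 Values shown are percent growth following 48 h exposure of cells in 96-well plates to a single concentration of compound; below 10 was considered active.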 Calls of active or inactive are those of the source.

Tests used:
Assay in all cases: NCI-60 one-dose screen, 48 h (100 = growth as untreated, 0 = no growth, -100 = all killed)
Details in all cases: 10 µM unless noted
[1] = test system: T-47D breast
[2] = test system: BT-549 breast
[3] = test system: MDA-MB-435 melanoma
[4] = test system: SW-620 colon
[5] = test system: MCF7 breast
[6] = test system: HCT-116 colon
[7] = test system: HCC-2998 colon
[8] = test system: KM12 colon

| SMILES | growth [1] | growth [2] | growth [3] | growth [4] | growth [5] | growth [6] | growth [7] | growth [8] |
| --- | --- | --- | --- | --- | --- | --- | --- | --- |
| C#CCN(C)Cc1ccccc1 | 96.9% (inactive) and 99.3% (inactive) | 94.6% (inactive) and 141% (inactive) | 107% (inactive) and 98.3% (inactive) | 104% (inactive) and 103% (inactive) | 118% (inactive) and 95.9% (inactive) | 99.6% (inactive) and 86.9% (inactive) | 103% (inactive) and 97.7% (inactive) | 109% (inactive) and 102% (inactive) |
| CN(C)c1ccc(C(=C2C=CC(=[N+](C)C)C=C2)c2ccccc2Cl)cc1 | -33.3% (active) and -72.6% (active) | -35.9% (active) and 1.51% (active) | -40.9% (active) and -29% (active) | -75.8% (active) and -78.1% (active) | -9.73% (active) and -58.7% (active) | -66.7% (active) and -99.5% (active) | -92.3% (active) and -98.8% (active) | -94.6% (active) and -87.2% (active) |
| Cc1cccc(/C=C\C(=O)c2ccccc2)c1 | 93.8% (inactive) and 93.5% (inactive) | 90.5% (inactive) | 98.4% (inactive) and 88.5% (inactive) | 84.6% (inactive) and 62.2% (inactive) | 43.4% (inactive) and 82.6% (inactive) | 56.9% (inactive) | 97% (inactive) and 103% (inactive) | 85.6% (inactive) and 62.7% (inactive) |
| Cn1cnc([N+](=O)[O-])c1Sc1ncnc2nc[nH]c12 | 65.4% (inactive) and 79.7% (inactive) | 70.7% (inactive) | 33.7% (inactive) and 35.7% (inactive) | 93.8% (inactive) and 94.7% (inactive) | 36.2% (inactive) and 33.2% (inactive) | 50% (inactive) and 60.1% (inactive) | 64.4% (inactive) and 55% (inactive) | 51.2% (inactive) and 65.2% (inactive) |
| COc1ccccc1/C=N\N=C(N/N=C/c1ccccc1OC)N/N=C/c1ccccc1OC | 61.9% (inactive) and 27% (inactive) | 80.8% (inactive) and 39.1% (inactive) | 61.9% (inactive) and 30.2% (inactive) | 60.8% (inactive) and 20.1% (inactive) | 23.8% (inactive) and 6.76% (active) | 39.5% (inactive) and 14% (inactive) | 33.7% (inactive) and 26.8% (inactive) | 43.1% (inactive) and 15.6% (inactive) |
| C/C(=N\NC(=O)c1ccncc1)c1ccccc1O | 30.8% (inactive) and 24.3% (inactive) | 52% (inactive) and 20.7% (inactive) | 50.5% (inactive) and 57.5% (inactive) | 34.2% (inactive) and 42.3% (inactive) | 13.2% (inactive) and 13.4% (inactive) | 5.77% (active) and 2.15% (active) | 25% (inactive) and 32.1% (inactive) | 31.9% (inactive) and 34.4% (inactive) |
| CCN(CC)CCOc1ccc(/C=N/Nc2nc3c([nH]2)c(=O)n(C)c(=O)n3C)cc1 | 89.7% (inactive) and 96.3% (inactive) | 105% (inactive) and 96.1% (inactive) | 104% (inactive) and 105% (inactive) | 108% (inactive) and 104% (inactive) | 81.5% (inactive) and 74.6% (inactive) | 98.3% (inactive) and 103% (inactive) | 102% (inactive) and 111% (inactive) | 109% (inactive) and 106% (inactive) |
| CCOc1ccc2cc(-c3nn(CC4CCN(C)CC4)c4ncnc(N)c34)ccc2c1 | 68.5% (inactive) and 54.7% (inactive) | 71.6% (inactive) and 45.7% (inactive) | 95.4% (inactive) and 15.9% (inactive) | 91% (inactive) and 65.6% (inactive) | 85.7% (inactive) and 55.5% (inactive) | 63.2% (inactive) and 24.4% (inactive) | 102% (inactive) and 54.5% (inactive) | 89.4% (inactive) and 66.5% (inactive) |
| O=[N+]([O-])c1ccc(N/N=C\c2cc(Br)ccc2O)nc1 | 16% (inactive) and 33% (inactive) | 25.6% (inactive) | 29.3% (inactive) and 25.2% (inactive) | 27.3% (inactive) and 34.3% (inactive) | 13.4% (inactive) and 13.6% (inactive) | 10.1% (inactive) and 15.2% (inactive) | 23.2% (inactive) and 23% (inactive) | 32.5% (inactive) and 24% (inactive) |
| COc1cc(C(=O)N/N=C/c2ccc(N(C)C)cc2)cc(OC)c1OC | 63.3% (inactive) | -2.93% (active) | -11.9% (active) | 26.2% (inactive) | 18.3% (inactive) | 10.1% (inactive) | 12% (inactive) | 17% (inactive) |
| O=S(=O)(Nc1ccccc1)C1CCCCC1 | 116% (inactive) and 105% (inactive) | 121% (inactive) | 107% (inactive) and 102% (inactive) | 106% (inactive) and 107% (inactive) | 94.2% (inactive) and 104% (inactive) | 99.6% (inactive) and 107% (inactive) | 116% (inactive) and 106% (inactive) | 106% (inactive) and 112% (inactive) |
| Nc1nc(SC/C=C/CCl)c2[nH]cnc2n1 | 108% (inactive) and 92.9% (inactive) | 103% (inactive) and 126% (inactive) | 105% (inactive) and 101% (inactive) | 105% (inactive) and 106% (inactive) | 125% (inactive) and 85.4% (inactive) | 104% (inactive) and 105% (inactive) | 101% (inactive) and 103% (inactive) | 107% (inactive) and 111% (inactive) |
| O=C(/C=C\c1ccnc2ccccc12)c1ccc([N+](=O)[O-])cc1 | 70.3% (inactive) and 59.3% (inactive) | 80.4% (inactive) and 77.9% (inactive) | 93.2% (inactive) and 46.5% (inactive) | 80.6% (inactive) and 6.55% (active) | 75.8% (inactive) and 25.4% (inactive) | 0.905% (active) and -94% (active) | 82.7% (inactive) | 83.3% (inactive) and 33.1% (inactive) |
| Oc1c(CN2CCCCC2)ccc2cccnc12 | 38.8% (inactive) and 36.4% (inactive) | 94.7% (inactive) and 63.4% (inactive) | 63.9% (inactive) | 44% (inactive) and 44.7% (inactive) | 38.9% (inactive) | 10.1% (inactive) and 15.2% (inactive) | 96.5% (inactive) and 59.7% (inactive) | 44.5% (inactive) and 32.6% (inactive) |
| N#CC(C#N)=C/C=C/c1cccc([N+](=O)[O-])c1 | 39.1% (inactive) and 17% (inactive) | 57.1% (inactive) | 6.2% (active) and -53.1% (active) | 2.75% (active) and -71.6% (active) | 32.4% (inactive) and 18% (inactive) | -64.6% (active) and -91.7% (active) | -79.1% (active) and -79.8% (active) | 8.85% (active) and -76.4% (active) |
| O=S1(=O)CC(Br)C(Br)C1 (centres undefined) | 34.5% (inactive) and 63% (inactive) | 77.7% (inactive) and 82.9% (inactive) | 80.5% (inactive) and 95.1% (inactive) | 32.1% (inactive) and 29.8% (inactive) | 56.9% (inactive) and 63.7% (inactive) | 18.2% (inactive) and 66.8% (inactive) | 102% (inactive) and 117% (inactive) | 105% (inactive) and 116% (inactive) |
| Cc1n[nH]c(=O)n(/N=C\c2c[nH]c3ccccc23)c1=O | 102% (inactive) | 117% (inactive) | 107% (inactive) | 106% (inactive) | 91.1% (inactive) | 113% (inactive) | 108% (inactive) | 105% (inactive) |
| Oc1c(Cl)cc(Cl)cc1Sc1cc(Cl)cc(Cl)c1O | 77.4% (inactive) and 52.2% (inactive) and 80.7% (inactive) | 32.1% (inactive) and 77% (inactive) | 51% (inactive) and 26.6% (inactive) and 92.5% (inactive) | 15.7% (inactive) and 26.6% (inactive) and 83% (inactive) | 73.1% (inactive) and 5.37% (active) and 69.8% (inactive) | 18.7% (inactive) and 11.8% (inactive) and 76.7% (inactive) | 50% (inactive) and 23.1% (inactive) and 86% (inactive) | 46.7% (inactive) and 21% (inactive) and 80.2% (inactive) |
